According to paper PMC7819943, “Rice protein-binding microarrays: a tool to detect cis-acting elements near promoter regions in rice”:
Over roughly 35,000 sequences, “fluorescence intensity (a.u.)” has its median near 10,000; the highest 2% begin near 52,000. For the sample, the highest values were picked, then their nearest neighbours and some sequences at random.

These sequences were tested against T1, OsWOX13 (Oryza sativa, UniProt Q5QMM3 1-267) (assay: protein-binding microarray (RPBM); PBS, 2% BSA, 51.3 ng/ul salmon testes DNA, 50 uM zinc acetate, 200 nM TF, 25 C, 1 h; high values mean tight binding). Conditions: protein: recombinant; tags: N-terminal polyhistidine and DsRed monomer fusion (pET32a); label: CyDye5-dUTP incorporated in the synthesized complementary strand; 3' TTTTT single-stranded linker to array surface; dsDNA, one strand shown.
T1 sequence: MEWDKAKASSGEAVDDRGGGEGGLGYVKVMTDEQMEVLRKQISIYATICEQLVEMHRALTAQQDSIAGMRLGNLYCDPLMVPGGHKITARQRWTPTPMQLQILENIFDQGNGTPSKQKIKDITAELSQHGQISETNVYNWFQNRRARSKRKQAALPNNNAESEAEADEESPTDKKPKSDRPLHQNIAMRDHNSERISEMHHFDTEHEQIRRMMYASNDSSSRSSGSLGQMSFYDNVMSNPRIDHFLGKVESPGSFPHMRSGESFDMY
Summary of the method: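 Per-feature fluorescence intensity (arbitrary units), read on an Axon 4000B scanner, is the binding signal. Transcription factors carrying an N-terminal polyhistidine tag and DsRed fusion were expressed in E. coli BL21-CodonPlus and purified on Ni–NTA. A custom Agilent array, made double-stranded by primer extension with Cy5-dUTP and blocked with 2% BSA, was incubated with 200 nM protein in PBS, 2% BSA, salmon testes DNA and 50 µM zinc acetate at 25 °C for 1 h and then washed.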
With “TAAAATAAATCAAATTAATACAAGTGAGATATCTTAGTAACGGAGTCACCTAGTGCAG” the binding signal was 6480 fluorescence intensity (a.u.).
In the case of “TGGCTCTGATCCATCAATTAGGATTTGCCAGTGCCTCTCCCGGAGTCACCTAGTGCAG”, the binding signal was 5390 fluorescence intensity (a.u.).
For “TAGAAGATAGATTGATTGATTGATATATACTATCTCTATACGGAGTCACCTAGTGCAG”, the binding signal was 52600 fluorescence intensity (a.u.).
For “AAGAAGAATCTATCTATCTATCTATCTATCAATCTCTATACGGAGTCACCTAGTGCAG”, the binding signal was 3320 fluorescence intensity (a.u.).
With “AATATATTGACATTGATATCTTATAAAGAGCCTATAGATACGGAGTCACCTAGTGCAG” the binding signal was 5820 fluorescence intensity (a.u.).
In the case of “GAAGGATTGAGATATGATTGATTATTATATCATATACTCTCGGAGTCACCTAGTGCAG”, the binding signal was 55000 fluorescence intensity (a.u.).
For “TCATATGATTAGGATATATCACATCTCATTATATTATATGCGGAGTCACCTAGTGCAG”, the binding signal was 17800 fluorescence intensity (a.u.).
With “TTTGGGATTATTATAATCTAGATTATTGAGTCATATTACTCGGAGTCACCTAGTGCAG” the binding signal was 10300 fluorescence intensity (a.u.).
In the case of “TCCACAATTTGCTAATCATATTTCTGTTGATAATGATAATCGGAGTCACCTAGTGCAG”, the binding signal was 7820 fluorescence intensity (a.u.).
“GAAGATTGAGCTCTGCAGCAACAACCCAAACACACAAAGCCGGAGTCACCTAGTGCAG” was tested, and the binding signal was 3290 fluorescence intensity (a.u.).
For “CATAGGATCAATTTAATATATTGACATGCCATTAGGCCATCGGAGTCACCTAGTGCAG”, the binding signal was 10600 fluorescence intensity (a.u.).
In the case of “CTTTACAATTAATACATGTTCCACTTGTCTCTCTCACAGACGGAGTCACCTAGTGCAG”, the binding signal was 4970 fluorescence intensity (a.u.).
For “CGTAGATTTGACCGAACAAATTGTACAGTAATGTACTAGGCGGAGTCACCTAGTGCAG”, the binding signal was 20100 fluorescence intensity (a.u.).
In the case of “ACTGTAATTTTAATTATATTATTGTTACACTATAATTGCACGGAGTCACCTAGTGCAG”, the binding signal was 41800 fluorescence intensity (a.u.).
“GTGTAATTATACTATAATTGTACTGTAATTACATCTGTCACGGAGTCACCTAGTGCAG” was tested, and the binding signal was 56600 fluorescence intensity (a.u.).
In the case of “TTTACACTATAATTATATTCACTTATACATTGTAATTACACGGAGTCACCTAGTGCAG”, the binding signal was 13800 fluorescence intensity (a.u.).
In the case of “GTGTAATTACACTACGATTGTACTGTAATTACATCTGTCACGGAGTCACCTAGTGCAG”, the binding signal was 29900 fluorescence intensity (a.u.).
“ATTATACTATGATTGTACTGTAATTACATCTGTCAAATTTCGGAGTCACCTAGTGCAG” was tested, and the binding signal was 24500 fluorescence intensity (a.u.).
“GTGTAATTACACTATAATTGCACTATAATTATATCTGTCACGGAGTCACCTAGTGCAG” was tested, and the binding signal was 61500 fluorescence intensity (a.u.).
“CTTTAAACAGTTTGAGTGAATTTAGGGGTACATATTTCTGCGGAGTCACCTAGTGCAG” was tested, and the binding signal was 6070 fluorescence intensity (a.u.).
“TTTTGCTTGATTGGTGGTCTGATGTATTTGATGAGTGCGACGGAGTCACCTAGTGCAG” was tested, and the binding signal was 31300 fluorescence intensity (a.u.).
For “ACACTAACAAATCAATTTTCTCTACCCACCACTCCTGAATCGGAGTCACCTAGTGCAG”, the binding signal was 8890 fluorescence intensity (a.u.).
“ATAATTATTTGTTTTCAGTCATGTATCTTCATCTTATACACGGAGTCACCTAGTGCAG” was tested, and the binding signal was 6340 fluorescence intensity (a.u.).
With “AATGACATGGCAATCTCACCTTGGAGGTTTGTGCTTTGAACGGAGTCACCTAGTGCAG” the binding signal was 4460 fluorescence intensity (a.u.).
For “AAGCAATATAATTGTTTCTCTAATTAGGAGTTATACATGTCGGAGTCACCTAGTGCAG”, the binding signal was 19000 fluorescence intensity (a.u.).
In the case of “GGGGACATAAATCCTGATGATTTCCTCAACTTTGATCTTGCGGAGTCACCTAGTGCAG”, the binding signal was 3630 fluorescence intensity (a.u.).
“TAAGCCTAATTAATTTGTCATTAGCAAATGTTTACTATAGCGGAGTCACCTAGTGCAG” was tested, and the binding signal was 30300 fluorescence intensity (a.u.).
With “AGCCTAATTAATTTGTCATTAGCAAATGTTTACTGTAGCACGGAGTCACCTAGTGCAG” the binding signal was 57000 fluorescence intensity (a.u.).
For “CCTAATTAATCTGTCATTAGCAAATATTTATTGTAGCATCCGGAGTCACCTAGTGCAG”, the binding signal was 47000 fluorescence intensity (a.u.).
“AATTAATTTGTCATTAGTAAATGTTTACTGTAGCACCACACGGAGTCACCTAGTGCAG” was tested, and the binding signal was 42000 fluorescence intensity (a.u.).
For “TCTAATTAATTTGTCATTAGCAAATGTTTATTGTAGCATCCGGAGTCACCTAGTGCAG”, the binding signal was 58400 fluorescence intensity (a.u.).
With “CCTAATTAATCCGTCATTAGCAAATGTTTATTGTAGCACCCGGAGTCACCTAGTGCAG” the binding signal was 41300 fluorescence intensity (a.u.).
With “CTTGATTAATCCGTACGTCTATCAACTCAGCCCGAAACGCCGGAGTCACCTAGTGCAG” the binding signal was 46200 fluorescence intensity (a.u.).
With “GAAATTATTGCTGAAATTTTGTCCTTCATAGTGTGCTGTTCGGAGTCACCTAGTGCAG” the binding signal was 12200 fluorescence intensity (a.u.).
With “TTAGATTGGTTATAGATGAATTGGAGCTAGTAGTGGGTTGCGGAGTCACCTAGTGCAG” the binding signal was 56200 fluorescence intensity (a.u.).
In the case of “GGCTATTAGATTGGTTATAAATGAATTGGAGCCAATAGTGCGGAGTCACCTAGTGCAG”, the binding signal was 39100 fluorescence intensity (a.u.).
In the case of “ACATGATAGACTAATGAGTAGATTGTTGTCCTAATTAGCTCGGAGTCACCTAGTGCAG”, the binding signal was 54100 fluorescence intensity (a.u.).
In the case of “AAGCTATTAGATTGGCTATAGATGAATTGAAGTTAGTAGTCGGAGTCACCTAGTGCAG”, the binding signal was 26100 fluorescence intensity (a.u.).
For “ATTGGCTATTAGATTGGCTATAGATGAATTAGAGTTAGTACGGAGTCACCTAGTGCAG”, the binding signal was 15400 fluorescence intensity (a.u.).
With “CATGATTAATTTTAGGCCGGTCATTGCTCGTGTCCTTGTTCGGAGTCACCTAGTGCAG” the binding signal was 65300 fluorescence intensity (a.u.).
For “CTTGAGATGATTAGACTCCTAATGTAGCTCATGATTATATCGGAGTCACCTAGTGCAG”, the binding signal was 14400 fluorescence intensity (a.u.).
“AAACCCTTAATTGCTCATGATTTTGCCATTATAATATAGGCGGAGTCACCTAGTGCAG” was tested, and the binding signal was 44600 fluorescence intensity (a.u.).
